# Inconclusive results are not listed. Calls of active or inactive are those of the source. Calls come from the whole dose curve; as a rule, active = well fitted cell-killing curve with a large enough effect; inconclusive = small, poorly fitted or top-dose-only effect; inactive = flat fitted curve, though single readings scatter.
# Test: Cell Viability - LYMP2-010 (AID 981); note: nearly all actives have a fitted effect of over 55% in size
# Conditions: LYMP2-010 lymphoblastoid cell viability, qHTS; series mostly up to 92.2 µM; activity, negative = cytotoxicity: at the top concentration
# Text: NIH Chemical Genomics Center [NCGC]
# NIH Molecular Libraries Screening Centers Network [MLSCN]
# National Institutes of Environmental Health Sciences [NIEHS]
# National Toxicology Program [NTP]
# We have developed a 1536-well cell-based assay for quantitative high throughput screening (qHTS) against a number of cell lines to determine in vitro cytotoxicity of small molecules. This particular assay uses a human lymphoblastoid cell line (LYMP2-010) purchased from Coriell Institute for Medical Research.
# NCGC Assay Protocol Summary:
# The CellTiter-Glo luminescent cell viability assay (Promega) is a homogeneous method to measure the number of viable cells in culture. The end point readout of this assay is based on quantitation of intracellular ATP, an indicator of metabolic activity, using the luciferase reaction. Luciferase catalyzes the oxidation of beetle Luciferin to oxyluciferin and light in the presence of ATP. The luminescent signal is proportional to amount of ATP present.
# Using the CellTiter-Glo luminescent cell viability assay, the amount of cellular ATP was measured in the lymphoblastoid cell line with complete culture medium following compound treatment for 24 hours. The assay was performed in opaque white Kalypsys 1536-well plates. In the screen, tetraoctylammonium bromide was used as positive control. Library compounds were measured for their ability to cause acute toxicity in the cell line, as reflected by a decrease in intracellular ATP levels, in a concentration-dependent manner. […] AC50 values were determined from concentration-response data modeled with the standard Hill equation.
# qHTS protocol for CellTiter Glo lymphoblastoid cellular assay
# [Step] [Parameter] [Value] [Description]
# 1. Reagent; 5 uL; 2500 lymphoblastoid cells/well
# 2. Time; 5 hr; 37 C incubation
# 4. Controls; 23 nL; Tetraoctylammonium bromide 6.4pM to 92 uM
# 5. Time; 24 hr; 37 C incubation
# 6. Reagent; 5 uL; CellTiter Glo reagent
# 7. Time; 30 min; Room Temperature
# 8. Detection; Luminescence; Viewlux plate reader
# Keywords: cell viability, cytotoxicity, lymphoblastoid cell line, luminescence, NTPHTS, NTPHTS_NCGC, NIEHS, DSSTox, MLSMR, MLSCN, NIH Roadmap, qHTS, NCGC
# % is set by controls: 0 for no effect and ±100 for the full control effect; potency is the fitted concentration of half-maximal effect.
Structure (SMILES),Potency,"activity, negative = cytotoxicity"
CCOP(=S)(OCC)Oc1ccc([N+](=O)[O-])cc1,inactive,
ClC(Cl)=C(Cl)Cl,inactive,
O=NN(CCO)CCO,,1.9% (inactive)
S=C=Nc1cccc2ccccc12,,-9.87% (inactive)
Cc1cccc([N+](=O)[O-])c1,,3.7% (inactive)
COC1=CC(=O)OC(CCc2ccccc2)C1 (stereo not given),,-14.2% (inactive)
c1ccc(OP(Oc2ccccc2)Oc2ccccc2)cc1,,-21.6% (inactive)
C=CCOC(=O)c1ccccc1N,,-16.6% (inactive)
BrCCBr,,-9.65% (inactive)
COc1ccc(C=O)cc1OC,,-4.77% (inactive)
Clc1ccc2ccccc2c1,,-13.7% (inactive)
CC(C)(OO)c1ccccc1,25.1 µM (active),
Brc1ccccc1,,-3.69% (inactive)
O=NN(c1ccccc1)c1ccccc1,,-17.4% (inactive)
C=CCc1ccc2c(c1)OCO2,,-15.4% (inactive)
ClC(Cl)=C(c1ccc(Cl)cc1)c1ccc(Cl)cc1,inactive,
OCC1CO1 (stereo not given),,1.22% (inactive)
O=[N+]([O-])c1ccc(Cl)c(Cl)c1,,-21.3% (inactive)
Nc1c(Cl)c(Cl)nc(C(=O)O)c1Cl,,-8.53% (inactive)
CCOc1ccc(N)cc1,,5.43% (inactive)

Structure (SMILES),Potency,"activity, negative = cytotoxicity"
COC1=CC(=O)O[C@@H](/C=C/c2ccc3c(c2)OCO3)C1,,-22.5% (inactive)
C/C=C/c1ccc2c(c1)OCO2,,-16.8% (inactive)
CCc1cccc(CC)c1N(COC)C(=O)CCl,50.1 µM (active),
[O-][Br+2]([O-])O,inactive,
Clc1cc(Cl)c(-c2cc(Cl)c(Cl)cc2Cl)cc1Cl,,-9.33% (inactive)
O=C(Cl)C(Cl)(Cl)Cl,,-28% (inactive)
C=CC(=O)OCC,,-1.92% (inactive)
O=[N+]([O-])c1cccc2ccccc12,,-7.17% (inactive)
CCCCCCCCCc1ccc(O)cc1,,-14.3% (inactive)
CCCCOCCOP(=O)(OCCOCCCC)OCCOCCCC,,-18.9% (inactive)
CCCCOC(=O)c1ccccc1C(=O)OCCCC,,-13% (inactive)
N#CCCCl,inactive,
CN=C=S,,-0.0991% (inactive)
Clc1nc(Cl)nc(Cl)n1,,-21.9% (inactive)
C=C(Cl)Cl,,-5.22% (inactive)
Clc1nc(Cl)nc(Nc2ccccc2Cl)n1,,-7.88% (inactive)
CCCSC(=O)Cl,,-8.82% (inactive)
OCC(Br)CBr (stereo not given),,-10.6% (inactive)
C[C@]12CC[C@H]3[C@@H](CCC4=CC(=O)CC[C@@]43C)[C@@H]1CC[C@@H]2O,,-14.3% (inactive)
Oc1ccc(Cl)cc1Cl,,3.41% (inactive)

# — PubChem BioAssay (NCATS)
